Test results reported in PubChem BioAssay.
Calls of active or inactive are those of the source.

How the values were obtained:
[1] = system: Wnt5a (protein binding on small-molecule microarray); assay: small molecules binding Wnt5a protein – biophysical, small-molecule microarray, 635/667 nm fluorescence, primary screen (AID 1142); conditions: 635 nm fluorescence, higher = more signal;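 further: fluorescence read at 667 nm with signal to noise per printed feature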
[2] = ATP-based viability of Huh7 replicon cells – cell-based, CellTiter-Glo luminescence, basal, 48 h, cytotoxicity control for HCV replication inhibitor project, primary screen (AID 1143); conditions: higher = more signal, called active from +8 up or from −8 down;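 further: Huh7 hepatoma cells carrying a hepatitis C replication reporter with no stimulus; test concentration not given here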
[3] = basal CRE-LacZ reporter activity in PC12 – cell-based, unstimulated, primary screen (AID 1145); conditions: no forskolin, luminescence, 4.5 h, higher = more signal, called active from +8 up or from −8 down
[4] = forskolin-driven CRE-LacZ activity in PC12 – cell-based, CRE-LacZ reporter, forskolin-stimulated, primary screen (AID 1146); conditions: luminescence, 4.5 h, higher = more signal, called active from +8 up or from −8 down;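 further: PC12 cells with 6xCRE LacZ reporter stimulated by forskolin 10 µM; beta-galactosidase reporter signal reflecting CREB driven transcription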
[5] = target: Streptavidin (Streptomyces avidinii) (UniProt P22629); assay: compounds binding control protein streptavidin – biophysical, small-molecule microarray, 635/667 nm fluorescence, artefact control for SMM compound annotation, primary screen (AID 1147); conditions: higher = more signal;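 further: signal reflects streptavidin binding to arrayed compounds as a control protein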
Streptavidin (Streptomyces avidinii), sequence (P22629 whole entry, looked up): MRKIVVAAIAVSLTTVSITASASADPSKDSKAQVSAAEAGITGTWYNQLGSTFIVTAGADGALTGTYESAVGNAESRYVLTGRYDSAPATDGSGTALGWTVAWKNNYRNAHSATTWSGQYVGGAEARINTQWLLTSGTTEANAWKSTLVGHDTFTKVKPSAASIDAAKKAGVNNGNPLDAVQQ

[6] = probe aInhba binding on compound microarray – biochemical, small-molecule microarray, 635/667 nm fluorescence, primary screen (AID 1148); conditions: higher = more signal;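 further: score merges 667nm spot fluorescence with signal-to-noise for antibody binding to printed compounds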
Torsin-1A (Homo sapiens) [7] = target: Torsin-1A (Homo sapiens) (UniProt O14656); assay: TOR1A wild-type binding on microarray – cell lysate, small-molecule microarray, lysate, 635/667 nm, primary screen (AID 1149); conditions: COS7 hTOR1A-WT lysate, 635 nm fluorescence, higher = more signal
Torsin-1A (Homo sapiens), sequence (O14656 whole entry, looked up): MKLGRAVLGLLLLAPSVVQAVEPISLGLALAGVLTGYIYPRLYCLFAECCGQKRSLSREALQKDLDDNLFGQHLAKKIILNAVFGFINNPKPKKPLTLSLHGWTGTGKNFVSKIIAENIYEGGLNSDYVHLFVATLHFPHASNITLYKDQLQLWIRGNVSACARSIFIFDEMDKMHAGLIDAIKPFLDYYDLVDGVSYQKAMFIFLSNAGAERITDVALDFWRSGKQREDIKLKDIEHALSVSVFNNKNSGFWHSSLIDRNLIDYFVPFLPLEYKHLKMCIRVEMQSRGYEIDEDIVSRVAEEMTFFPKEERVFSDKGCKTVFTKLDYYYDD

Torsin-1A (Homo sapiens) [8] = target: Torsin-1A (Homo sapiens) (UniProt O14656); assay: torsin A mutant lysate binding on microarrays – cell lysate, small-molecule microarray, COS7 lysate, 635/667 nm fluorescence, primary screen (AID 1150); conditions: COS7 hTOR1A mutant lysate, 635 nm fluorescence, higher = more signal;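 further: score pools 667 nm emission and signal to noise measuring lysate protein binding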
[9] = system: Sonic hedgehog protein (Shh); assay: Sonic hedgehog microarray binding compounds – biochemical, small-molecule microarray, 635/667 nm fluorescence, primary screen (AID 1151); conditions: 635 nm fluorescence, higher = more signal;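 further: Shh protein binding to compounds spotted on small-molecule microarray slides; score combines spot fluorescence intensity with signal-to-noise across triplicate slides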
[10] = optical density shifts of acrAB sulA E. coli – strain DRC41, OD650, 48 h, E. coli filamentation inducer project, primary screen (AID 1152); conditions: higher = more signal, called active from +8 up or from −8 down;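 further: E. coli MC1000 strain DRC41 lacking acrAB efflux pump and sulA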
[11] = probe aLefty1 binding on compound microarray – biochemical, small-molecule microarray, 635/667 nm fluorescence, primary screen (AID 1153); conditions: higher = more signal;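 further: score merges spot fluorescence with signal-to-noise ratio from the scanned slide images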
[12] = plasmodial surface anion channel blockers, osmotic lysis – cell-based, P. falciparum Indochina, OD700, 1 h, primary screen (AID 1154); conditions: P. falciparum Indochina infected RBC osmotic lysis, higher = more signal, called active from +8 up or from −8 down
[13] = plasmodial surface anion channel blockers, osmotic lysis – cell-based, P. falciparum Indochina, OD700, 2 h, primary screen (AID 1155);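 further: lysis reports solute entry through the parasite surface anion channel PSAC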; conditions: P. falciparum Indochina infected erythrocytes, higher = more signal, called active from +8 up or from −8 down
[14] = changes in parasitized red cell lysis, either direction – P. falciparum Indochina, OD700, 3 h, PSAC antagonist project, primary screen (AID 1156); conditions: P. falciparum-infected erythrocytes, osmotic lysis, higher = more signal, called active from +8 up or from −8 down
[15] = plasmodial surface anion channel blockers, osmotic lysis – cell-based, P. falciparum Indochina, OD700, 18 h, primary screen (AID 1157); conditions: P. falciparum Indochina infected erythrocytes, osmotic lysis OD700, 18 h; higher = more signal, called active from +8 up or from −8 down
[16] = S6 kinase pathway phospho-S6 level changes – cell-based, A549, cytoblot, luminescence, serum-stimulated, primary screen (AID 1158); conditions: 5 h, higher = more signal;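 further: serum-stimulated A549 lung adenocarcinoma cells; signal is phosphorylated S6 detected by cytoblot immunostaining with HRP secondary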
[17] = target: NADPH oxidase 2 (Homo sapiens) (UniProt P04839); assay: compounds shifting NOX2 Amplex Red fluorescence – cell-based, HEK293-NOX2, PMA-stimulated, NOX inhibitor project, primary screen (AID 1159); conditions: 45 min, higher = more signal, called active from +8 up or from −8 down; further: test concentration not given here
NADPH oxidase 2 (Homo sapiens), sequence (P04839 whole entry, looked up): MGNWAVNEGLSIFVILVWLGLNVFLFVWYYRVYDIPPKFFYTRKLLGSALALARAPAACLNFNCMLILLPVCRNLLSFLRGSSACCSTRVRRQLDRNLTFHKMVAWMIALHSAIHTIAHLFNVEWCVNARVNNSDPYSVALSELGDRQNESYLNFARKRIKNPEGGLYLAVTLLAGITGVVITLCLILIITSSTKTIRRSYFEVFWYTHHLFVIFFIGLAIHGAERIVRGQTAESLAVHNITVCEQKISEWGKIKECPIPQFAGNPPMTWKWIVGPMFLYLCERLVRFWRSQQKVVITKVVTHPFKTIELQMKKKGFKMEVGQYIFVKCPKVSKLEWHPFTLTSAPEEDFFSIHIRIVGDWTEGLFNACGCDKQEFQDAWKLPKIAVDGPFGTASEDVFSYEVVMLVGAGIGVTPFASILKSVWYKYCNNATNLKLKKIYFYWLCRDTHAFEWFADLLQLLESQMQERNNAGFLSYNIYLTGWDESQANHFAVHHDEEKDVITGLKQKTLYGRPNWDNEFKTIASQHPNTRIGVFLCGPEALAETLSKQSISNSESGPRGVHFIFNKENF

[18] = target: NADPH oxidase 4 (Homo sapiens) (UniProt Q9NPH5); assay: compounds shifting NOX4 Amplex Red fluorescence – cell-based, HEK293-NOX4, tetracycline-induced, NOX inhibitor project, primary screen (AID 1160); conditions: HEK293-NOX4, Amplex Red H2O2 fluorescence, 45 min; higher = more signal, called active from +8 up or from −8 down
NADPH oxidase 4 (Homo sapiens), sequence (Q9NPH5 whole entry, looked up): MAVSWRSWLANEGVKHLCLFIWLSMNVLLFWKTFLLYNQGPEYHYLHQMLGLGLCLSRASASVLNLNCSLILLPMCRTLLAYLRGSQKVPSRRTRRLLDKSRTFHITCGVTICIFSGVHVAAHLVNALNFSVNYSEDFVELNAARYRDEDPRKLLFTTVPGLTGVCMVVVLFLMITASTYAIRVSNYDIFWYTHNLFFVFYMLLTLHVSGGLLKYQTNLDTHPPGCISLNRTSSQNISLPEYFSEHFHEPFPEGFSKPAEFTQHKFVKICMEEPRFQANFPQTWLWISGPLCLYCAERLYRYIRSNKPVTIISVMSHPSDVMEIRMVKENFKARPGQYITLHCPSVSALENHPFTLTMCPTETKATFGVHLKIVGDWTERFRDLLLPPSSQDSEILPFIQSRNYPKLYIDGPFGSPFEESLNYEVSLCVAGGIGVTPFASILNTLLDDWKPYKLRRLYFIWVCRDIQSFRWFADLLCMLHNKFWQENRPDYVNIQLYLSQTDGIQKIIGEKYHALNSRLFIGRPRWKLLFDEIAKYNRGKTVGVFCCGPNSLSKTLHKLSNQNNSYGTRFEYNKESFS

[19] = target: NADPH oxidase 5 (Homo sapiens) (UniProt Q96PH1); assay: compounds shifting NOX5 Amplex Red fluorescence – cell-based, HEK293-NOX5, NOX inhibitor project, primary screen (AID 1161); conditions: HEK293-NOX5, ionomycin, 45 min, higher = more signal
NADPH oxidase 5 (Homo sapiens), sequence (Q96PH1 whole entry, looked up): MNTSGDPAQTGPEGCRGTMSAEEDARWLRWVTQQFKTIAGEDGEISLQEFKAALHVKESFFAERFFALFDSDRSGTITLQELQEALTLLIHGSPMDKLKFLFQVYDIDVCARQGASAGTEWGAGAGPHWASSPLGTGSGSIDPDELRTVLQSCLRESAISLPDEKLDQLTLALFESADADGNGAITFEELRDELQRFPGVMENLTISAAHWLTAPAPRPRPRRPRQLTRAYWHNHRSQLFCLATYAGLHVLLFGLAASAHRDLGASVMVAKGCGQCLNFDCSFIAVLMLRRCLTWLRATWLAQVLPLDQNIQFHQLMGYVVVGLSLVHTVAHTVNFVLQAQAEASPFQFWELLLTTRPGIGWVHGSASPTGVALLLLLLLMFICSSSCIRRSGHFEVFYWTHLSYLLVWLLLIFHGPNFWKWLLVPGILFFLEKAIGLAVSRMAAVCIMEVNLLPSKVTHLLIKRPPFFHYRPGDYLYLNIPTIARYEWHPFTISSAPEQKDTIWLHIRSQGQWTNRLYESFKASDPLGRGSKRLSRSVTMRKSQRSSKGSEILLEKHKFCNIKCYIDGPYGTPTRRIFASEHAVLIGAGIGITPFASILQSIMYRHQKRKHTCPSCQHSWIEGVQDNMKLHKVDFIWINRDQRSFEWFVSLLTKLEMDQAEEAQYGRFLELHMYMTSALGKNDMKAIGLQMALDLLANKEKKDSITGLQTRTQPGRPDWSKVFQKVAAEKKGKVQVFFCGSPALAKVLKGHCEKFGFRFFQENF

[20] = compound effects on lung adenocarcinoma cell viability – A549, calcein-AM fluorescence, 48 h, basal, profiling panel (AID 1162); conditions: higher = more signal; further: test concentration not given here

| SMILES | composite z-score [1] | z-score [2] | z-score [3] | z-score [4] | composite z-score [5] | composite z-score [6] | composite z-score (Torsin-1A (Homo sapiens) [7]) | composite z-score (Torsin-1A (Homo sapiens) [8]) | composite z-score [9] | z-score [10] | composite z-score [11] | z-score [12] | z-score [13] | z-score [14] | z-score [15] | z-score [16] | z-score [17] | z-score [18] | z-score [19] | z-score [20] |
| --- | --- | --- | --- | --- | --- | --- | --- | --- | --- | --- | --- | --- | --- | --- | --- | --- | --- | --- | --- | --- |
| C=C(COC)/C(=C/C[C@H](OC(C)=O)c1cccc(OCCO)c1)c1cc(C(=O)OC)ccc1OC | 0.44 | -8.11 (active) | 11.5 (active) | -0.4 (inactive) | -0.356 | -0.018 | 1.34 | 1.22 | 1.72 | 1.59 (inactive) | -0.101 | 10.1 (active) | 1.78 (inactive) | -2.63 (inactive) | -0.0354 (inactive) | 1.44 | -1.94 (inactive) | 0.00567 (inactive) | -3.06 | -0.344 |
| CN(C)CCCC[C@@H]1NC(=O)[C@@H]2C[C@H](C(=O)NCCCCCNC(=O)CS)[C@H](c3cccc(OCCO)c3)N2C1=O | 0.21 | -5.23 (inactive) | -0.39 (inactive) | -1.49 (inactive) | 0.07 | 0.0869 | 0.672 | 0.408 | 2.01 | 1.97 (inactive) | 0.2 | 2.86 (inactive) | 0.159 (inactive) | -2.96 (inactive) | -0.778 (inactive) | 2.45 | -0.143 (inactive) | 0.366 (inactive) | 2.19 | -0.459 |
| C=CCN1C(=O)[C@]2(O[C@H](CCn3cc([C@H](O)c4ccccc4)nn3)[C@@H]([Si](C)(C)c3ccc(OC)cc3)[C@@H]2C)c2cc(N3CCOC3=O)ccc21 | -0.185 | -5.33 (inactive) | 2.8 (inactive) | -2.35 (inactive) | -0.0082 | -0.224 | 0.772 | 0.76 | -0.429 | 1.46 (inactive) | -0.417 | 4.38 (inactive) | -0.527 (inactive) | 1.03 (inactive) | -1.58 (inactive) | 0.348 | -0.122 (inactive) | 1.61 (inactive) | -2.66 | 0.0522 |
| COC(=O)C(CC#Cc1ccc2c(c1)[C@]1(C(=O)N2)[C@H](c2ccccc2OCCO)N2[C@H](c3ccccc3)[C@H](c3ccccc3)OC(=O)[C@H]2[C@@H]1C(=O)N1CCCCCCC1)C(=O)OC | 2.33 | -2.45 (inactive) | 0.212 (inactive) | -0.706 (inactive) | 3.71 | 2.15 | 2.87 | 3.23 | 1.32 | 1.02 (inactive) | 2.82 | 0.867 (inactive) | 0.71 (inactive) | 0.776 (inactive) | 0.51 (inactive) | 0.67 | 0.797 (inactive) | 0.68 (inactive) | 2.04 | 0.447 |
| C=C[C@H](OC)[C@@H](OC(=O)Nc1ccc(OC)cc1)c1ccc(OC)c(O)c1 | -0.307 | -0.088 (inactive) | 2.03 (inactive) | -1.53 (inactive) | -1.38 | -0.348 | -0.86 | -0.657 | 0.149 | 2.02 (inactive) | -0.0984 | 1.27 (inactive) | -1.23 (inactive) | -1.84 (inactive) | -1.83 (inactive) | -0.443 | -2.28 (inactive) | -1.92 (inactive) | -2 | 0.29 |
| CC(C)N1CC=CC23O[C@@H]4/C=C\CCCOC(=O)C4[C@H]2C(=O)N(CCCO)[C@@H]3C1=O (stereo not given in full) | -0.059 | -0.354 (inactive) | 0.191 (inactive) | -0.256 (inactive) | -1.1 | -0.176 | -0.934 | 0.367 | -0.102 | 1.71 (inactive) | 0.236 | 0.245 (inactive) | 0.0014 (inactive) | 1.1 (inactive) | -0.083 (inactive) | -0.108 | 1.58 (inactive) | -1.85 (inactive) | 2.19 | 1.02 |
| CC(=O)NCCCC[C@@H]1NC(=O)[C@@H]2C[C@H](C(=O)O)[C@H](c3cccc(OCCO)c3)N2C1=O | 0.45 | -0.533 (inactive) | 0.151 (inactive) | -0.741 (inactive) | 0.397 | -0.0403 | 0.911 | 0.903 | 2.12 | 0.733 (inactive) | -0.138 | 0.495 (inactive) | 0.373 (inactive) | -1.49 (inactive) | 0.0814 (inactive) | 0.264 | -1.16 (inactive) | -0.282 (inactive) | -0.948 | 0.0822 |
| CC(C)(C)OC(=O)CC[C@@]1(C(=O)N2CCOCC2)N=C(c2ccc(OCCCO)cc2)O[C@@H]1c1ccccc1 | 0.674 | -1.77 (inactive) | 1.56 (inactive) | -0.257 (inactive) | 0.3 | 0.182 | 1.38 | 1.46 | -0.0953 | 1.79 (inactive) | 0.951 | 20.8 (active) | 3.95 (inactive) | 0.794 (inactive) | -0.73 (inactive) | 1.12 | -0.261 (inactive) | -0.961 (inactive) | -0.0438 | 0.343 |
| C=CCNC(=O)[C@@H]1[C@H]2C(=O)O[C@H](c3ccccc3)[C@H](c3ccccc3)N2[C@H](c2ccc(O)cc2)[C@@]12C(=O)Nc1ccc(C#Cc3ccc(OC)cc3)cc12 | 0.212 | -4.8 (inactive) | -0.0784 (inactive) | -1.25 (inactive) | 1.16 | 0.0228 | 0.248 | 0.286 | 0.551 | 2.73 (inactive) | 0.159 | 1.27 (inactive) | -0.224 (inactive) | 0.375 (inactive) | -0.957 (inactive) | 0.98 | 1.35 (inactive) | 1.23 (inactive) | 0.0881 | -0.629 |
